Experimental data: PubChem BioAssay (NCI)
The panel holds about 83,000 compounds, 20% with a hit somewhere; the sample as a whole holds those more often.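 Percent growth is the endpoint: 0 to 100 indicates growth inhibition (40 means 60% inhibition), 0 means no net growth, and negative values indicate cell death.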 Calls of active or inactive are those of the source. How the source made its calls: active means growth percent below 10; inactive means the rest.

What was measured:
Assay in all cases: NCI-60 one-dose screen, 48 h (100 = growth as untreated, 0 = no growth, -100 = all killed)
Conditions in all cases: 10 µM unless noted
[1] = system: DU-145 prostate
[2] = system: K-562 leukemia
[3] = system: MALME-3M melanoma
[4] = system: MDA-MB-231 breast
[5] = system: RXF 393 renal
[6] = system: SF-268 CNS
[7] = system: SF-295 CNS
[8] = system: SF-539 CNS
[9] = system: UACC-257 melanoma
[10] = system: M14 melanoma
[11] = system: HCT-15 colon
[12] = system: HT29 colon
[13] = system: SNB-75 CNS
[14] = system: SNB-19 CNS
[15] = system: U251 CNS
[16] = system: PC-3 prostate
[17] = system: SK-MEL-5 melanoma
[18] = system: UACC-62 melanoma
[19] = system: LOX IMVI melanoma
[20] = system: SK-MEL-28 melanoma

Measured: growth

Cc1ccc(S(=O)(=O)Oc2cc(OS(=O)(=O)c3ccc(C)cc3)cc(OS(=O)(=O)c3ccc(C)cc3)c2)cc1
inactive: [1] 108% | [2] 94.4% | [3] 133% | [4] 92.2% | [5] 99.6% | [6] 99% | [7] 86.9% | [8] 95% | [9] 104% | [10] 108% | [11] 98.1% | [12] 98.7% | [13] 95.4% | [14] 104% | [15] 108% | [16] 86.9% | [17] 94.4% | [18] 86.1% | [19] 98.1% | [20] 112%

NC(N)=NN=C(c1ccccc1)c1ccccc1
active: [5] -28.4% | [10] -6.76% | [13] -7.05% | [17] 3.67%
inactive: [1] 22.8% | [2] 21.7% | [3] 48.8% | [4] 59.6% | [6] 46.1% | [7] 43% | [8] 19.3% | [9] 64.4% | [11] 30.9% | [12] 11.7% | [14] 47% | [15] 32.1% | [16] 23.8% | [18] 54.8% | [19] 30.8% | [20] 43.1%

O=c1c2c3c(sc2n2c(-c4cn(-c5ccccc5)nc4-c4ccc(Cl)cc4)nnc2n1Cc1ccccc1)CCCC3
inactive: [1] 103% | [2] 89.7% | [3] 97.4% | [4] 80.3% | [5] 94.5% | [6] 99.7% | [7] 98.5% | [8] 90.3% | [9] 118% | [10] 60.3% | [11] 104% | [12] 113% | [13] 66.8% | [14] 97.9% | [15] 98.2% | [16] 95.3% | [17] 95.8% | [18] 90.6% | [19] 72.3% | [20] 105%

COc1cc2nc(Cl)nc(Nc3ccc(S(=O)(=O)Nc4nccs4)cc3)c2cc1OC
inactive: [1] 119% | [2] 115% | [3] 112% | [4] 109% | [5] 110% | [6] 109% | [7] 104% | [8] 85.9% | [9] 103% | [10] 100% | [11] 96.3% | [12] 117% | [13] 87.1% | [14] 102% | [15] 96.3% | [16] 91.6% | [17] 102% | [18] 96% | [19] 86.5% | [20] 115%

Cc1cccc(Cc2cnc(NC(=O)c3ccc4nnsc4c3)s2)c1
inactive: [1] 74% | [2] 39.4% | [3] 95.3% | [4] 111% | [5] 97.5% | [6] 89.9% | [7] 93.7% | [8] 91% | [9] 95.4% | [10] 64.6% | [11] 68.6% | [12] 82.8% | [13] 105% | [14] 96.1% | [15] 88.7% | [16] 66.1% | [17] 97.3% | [18] 35.3% | [19] 34.6% | [20] 103%

COc1ccc(C(=O)Nn2c(NCC(=O)N3c4ccccc4Sc4ccccc43)nnc2-c2ccc(O)cc2)cc1
inactive: [1] 116% | [2] 114% | [3] 98.1% | [4] 101% | [5] 117% | [6] 111% | [7] 107% | [8] 117% | [9] 94.9% | [10] 91.7% | [11] 96.9% | [12] 98.2% | [13] 115% | [14] 111% | [15] 97% | [16] 97.6% | [17] 104% | [18] 104% | [19] 98.4% | [20] 119%

CC/C=C1/C(=O)C=C[C@@H]1C/C=C\CCCC(=O)O
inactive: [1] 98.3% | [2] 25.1% | [3] 101% | [4] 79.4% | [5] 110% | [6] 92.4% | [7] 101% | [8] 101% | [9] 73.9% | [10] 77.5% | [11] 72.8% | [12] 78.9% | [13] 105% | [14] 92.1% | [15] 64.9% | [16] 80.5% | [17] 81.5% | [18] 30.7% | [19] 19.9% | [20] 96.9%

COc1ccc(NC(=O)CSc2nnc(-c3cc(-c4ccc(S(N)(=O)=O)cc4)nc4ccccc34)n2-c2ccccc2)cc1
inactive: [1] 96.6% | [2] 66.4% | [3] 77.5% | [4] 72.8% | [5] 81.9% | [6] 68.6% | [7] 94.5% | [8] 78.4% | [9] 103% | [10] 86.1% | [11] 89% | [12] 86.4% | [13] 55.7% | [14] 82.5% | [15] 85.5% | [16] 65.9% | [17] 74.6% | [18] 65.3% | [19] 90.3% | [20] 80.6%
